LYPLA1 counter: LYPLA1 (human) inhibition in PME1 counter-screen. O75608. recombinant LYPLA1, FP-Rh probe fluorescence polarization. inhibition, % at 5.9 µM. 320,000 tested, 0.16% active. AID 2174;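 active = inhibition above the mean of all tested compounds plus 3 SD, set per campaign, cut at about 14% in these data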;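 note: inhibitors block serine hydrolase probe labeling of LYPLA1 so polarization falls; 0% = enzyme with DMSO and 100% = wells lacking LYPLA1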
Target sequence (O75608 whole entry, looked up): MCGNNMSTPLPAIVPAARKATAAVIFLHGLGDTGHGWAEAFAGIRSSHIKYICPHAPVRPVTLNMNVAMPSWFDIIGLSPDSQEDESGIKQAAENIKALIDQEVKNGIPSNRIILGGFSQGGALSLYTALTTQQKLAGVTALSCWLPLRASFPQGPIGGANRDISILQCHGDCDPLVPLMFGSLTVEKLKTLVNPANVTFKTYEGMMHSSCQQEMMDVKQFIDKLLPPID
GSTO1 inh: counter-screen for RBBP9 inhibitors: inhibitors of human GSTO1. inhibition, % at 5.96 µM. AID 1974. P78417. recombinant GSTO1, activity-based probe fluorescence polarization. 300,000 tested, 1.1% active;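 active = inhibition above the campaign mean inhibition plus 3 SD, cut at about 35% in these data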;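 note: 0% = GSTO1-1 with DMSO and 100% = wells lacking GSTO1-1 enzyme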
Target sequence (P78417 whole entry, looked up): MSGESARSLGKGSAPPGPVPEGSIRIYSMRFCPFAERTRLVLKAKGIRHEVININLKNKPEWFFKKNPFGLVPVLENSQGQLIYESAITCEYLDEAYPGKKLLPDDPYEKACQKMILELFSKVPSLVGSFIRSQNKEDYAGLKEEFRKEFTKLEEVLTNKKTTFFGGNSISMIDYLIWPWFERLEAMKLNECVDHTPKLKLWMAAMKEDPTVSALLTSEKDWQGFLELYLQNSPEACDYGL
PREPL inhibitor: inhibitors of human prolyl oligopeptidase-like enzyme PREPL | Q4J6C6 | recombinant PREPL, fluorescence polarization activity-based probe | inhibition, % at 5.96 µM | 320,000 tested, 0.68% active | AID 2751; in the data active = inhibition above about 43%;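 note: 0% = enzyme with DMSO and 100% = wells lacking enzyme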
PME-1 inh: PME-1 (human) inhibition | inhibition, % at 5.9 µM | recombinant PME-1, FP-Rh probe fluorescence polarization | Q9Y570 | 320,000 tested, 0.53% active;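 active = inhibition above the campaign mean of all compounds plus 3 SD, cut at about 26% in these data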;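 note: competitive labeling of PME-1 active site by serine hydrolase directed probe; 0% = PME-1 with DMSO and 100% = wells lacking PME-1 enzyme; inhibitors block probe labeling so polarization falls and inhibition rises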
Fam108B inh: blocks mouse Fam108B hydrolase in RBBP9 counter-screen; inhibition, % at 9.51 µM; recombinant Fam108B, FP-Rh probe fluorescence polarization; 300,000 tested, 0.33% active; AID 1947;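 active = inhibition above the screen mean inhibition plus 3 SD, computed separately per campaign, cut at about 18% in these data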;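 note: inhibitors lower polarization as less probe binds the enzyme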
LYPLA2 inh: counter-screen for PME1 inhibitors: inhibitors of human LYPLA2 | recombinant LYPLA2, FP-Rh probe fluorescence polarization | inhibition, % at 5.9 µM | 320,000 tested, 0.38% active | AID 2177;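 active = inhibition above the screen-wide mean plus 3 SD, limit set per campaign, cut at about 26% in these data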;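 note: 0% = LYPLA2 with DMSO and 100% = wells lacking LYPLA2 enzyme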
GSTO1 confirm: GSTO1 (human) inhibition, confirmation. recombinant GSTO1, probe fluorescence polarization. inhibition, % at 5.96 µM. AID 2176. shares compounds with GSTO1 inh. 2,400 tested, 54% active;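 active = inhibition above the primary screen's cutoff, its mean inhibition plus 3 SD, cut at about 35% in these data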;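 note: loss of polarization as inhibitors block binding of rhodamine sulfonate ester activity probe; 0% = GSTO1 with DMSO and 100% = wells lacking GSTO1 enzyme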
GSTO1 recomb ABPP: blocks recombinant human glutathione S-transferase omega 1; recombinant GSTO1, gel ABPP SE-Rh probe fluorescence; inhibition, % at 1 µM; 130 tested, 30% active; shares compounds with GSTO1 inh; AID 463110;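 active = inhibition of the enzyme GSTO1 above about 75%, limit read from the data; inactive = inhibition below that limit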
Numbers without * were called inactive; x = no result shown. Compounds with a hit are over-represented: about 2% of the library has one in this group of screens.

SMILES	LYPLA1 counter	GSTO1 inh	PREPL inhibitor	PME-1 inh	Fam108B inh	LYPLA2 inh	GSTO1 confirm	others
Oc1ccc2c(c1)oc1cc(O)ccc12	-2	-3	3	1	1	0	x
CC(C)=C1SC(N2CCOCC2)=NC1=O	-4	3	-9	-4	-2	0	x
CN(Cc1c(O)ccc2c1oc(=O)c1ccccc12)C1CCCCC1	-6	46*	21	7	-1	3	42*
COc1cccc(/C=N/Nc2nc3ccccc3n3cnnc23)c1	-2	-3	30	-14	2	-2	x
O=C(CC1Nc2cccc3cccc(c23)NC1=O)Nc1ccccc1 (centres undefined)	-2	38*	17	8	9	-1	20
CCc1ccc(CNC(=O)C2CCCN(S(=O)(=O)N(CC)c3ccccc3)C2)cc1 (centres undefined)	-5	18	-2	-4	1	-9	x
CN1CCc2c(sc3c2C(=O)NC(c2ccco2)N3)C1 (centres undefined)	-1	9	0	-2	-2	-2	x
Cc1ccc(-n2nc3ccc(N)cc3n2)cc1C	0	33	18	2	3	4	x
CCOC(=O)C(=O)Nc1cc(C)nn1-c1nc2ccccc2[nH]1	-3	45*	1	-3	-2	0	3
O=C(c1ccc(Br)o1)N1CCN(c2ccc3nnc(-c4ccccc4)n3n2)CC1	-3	40*	-1	-3	-3	-2	0
CC1(OC(=O)c2cccs2)C(=O)C=C2C=C3CCCN3C=C2C1=O (centres undefined)	-5	60*	4	0	14	-7	62*
C=CCn1c(O)c(N=NC(=S)Nc2ccccc2C)c2cc(S(=O)(=O)N3CCOCC3)ccc21	-1	42*	5	6	2	-1	7
CCc1ccc(NC(=O)CSc2nnnn2C)cc1	2	3	1	-2	4	4	x
CCSc1nnc(NC(=O)C(C(F)(F)F)C(F)(F)F)s1	8	38*	-4	-5	-1	6	48*
CC(=O)Nc1ccc(NC(=O)C(C)OC(=O)c2ccccc2NS(=O)(=O)c2cccs2)cc1 (centres undefined)	-3	-18	-15	0	4	3	x
Cc1ccccc1N1CCN(CC(=O)Nc2ccccc2C(=O)NC2CC2)CC1	1	x	-1	-6	x	2	x
O=C(NCCNC(=O)c1ccccc1Br)c1cccnc1	3	-2	19	-4	-2	0	x
[O-][n+]1c2c(nc3c1-c1ccccc1C3O)CCCC2 (centres undefined)	3	7	-2	-5	6	-2	x
O=C(CCC1CCCN(C(=O)c2ccccc2Cl)C1)N1CCN(c2ccccn2)CC1 (centres undefined)	4	5	14	9	2	18	x
CC(C)c1ccc(S(=O)(=O)/N=C2\C=C(NS(=O)(=O)c3ccccc3)C(=O)c3ccccc32)cc1	-13	79*	9	-12	6	-19	75*
CN(Cc1ccc(Cl)s1)C(=O)CCl	8	92*	9	-4	3	7	104*	GSTO1 recomb ABPP=70
COc1cc(/C=C2\SC(=O)N(CC(=O)Nc3ccc(C)cc3)C2=O)cc(Cl)c1OCC(=O)O	-2	-9	-6	-1	-6	19	x
COC1=CC(=O)CC(C)C12Oc1cc(OC)cc(OC)c1C2=O (centres undefined)	0	47*	8	3	0	2	33
Cc1ccc(S(=O)(=O)N2CCC(C(=O)NCCCn3ccnc3)CC2)cc1	-1	-2	2	1	-3	4	x
Cc1cc(C(=O)NC(C)C2CCCO2)c(C)o1 (centres undefined)	-2	42*	0	1	-5	3	5
SMILES	LYPLA1 counter	GSTO1 inh	PREPL inhibitor	PME-1 inh	Fam108B inh	LYPLA2 inh	GSTO1 confirm	others
COC(=O)c1ccccc1NCc1cc(=O)oc2cc(O)c(O)cc12	-5	43*	16	-8	3	4	10
Cc1ccc(NC(=O)CCCN2C(=O)/C(=C/C=C/c3ccccc3)SC2=S)cc1	-21	-35	5	-44	-21	-28	x
N#CC1(c2nc3ccccc3[nH]2)CC1c1ccc2c(c1)OCO2 (centres undefined)	1	46*	3	-9	-1	0	33
O=C(O)CN1C(=O)/C(=C\c2cccc(OCc3ccccc3)c2)SC1=S	1	40*	-15	2	4	6	30
O=C(N/N=C/c1ccc(OCc2ccccc2)cc1)c1ccncc1	-1	0	14	-5	-1	1	x
C=C(C)C(=O)NC1=NN(c2ccccc2)C(=O)C1	-5	8	-1	-5	1	-4	x
COc1ccc(C(=O)CSc2nnc(Cc3ccccc3)o2)cc1	-1	38*	9	-1	3	4	28
O=C(NNc1cc(Br)c(O)c(Br)c1)c1ccccc1	-1	65*	20	3	5	7	27
CCOc1ccc(NC(=O)C(c2ccccn2)N(C(=O)CCl)c2ccc(OCC)cc2)cc1 (centres undefined)	-1	43*	14	6	3	0	10
CCSc1ncc(/C=N/Nc2ccccc2)n1C	-2	9	19	6	5	2	x
COc1ccc(CN2CCNC(=O)C2CC(=O)NCc2csc(C)n2)c(F)c1 (centres undefined)	4	6	11	2	1	4	x
CCOC(=O)c1ccc(N/C=C/C(=O)C(C)(C)C)cc1	4	4	6	1	4	7	x
COC(=O)c1c(NC(=O)C2CCCCC2C(=O)O)sc2c1CCCCC2 (centres undefined)	-2	23	11	3	-2	-2	x
CCC(Sc1nc(-c2ccccc2)c(C#N)c(=O)[nH]1)C(=O)Nc1nnc(C)s1 (centres undefined)	0	61*	11	-7	-4	0	63*
CC1=NN(c2ccccc2)C(=O)/C1=C\N(O)c1ccccc1	-1	48*	3	5	-6	-1	41*
O=C(Cn1cnc2ccccc21)N1CCN(S(=O)(=O)c2ccccc2)CC1	0	-11	-2	0	5	3	x
CC1=NN(c2ccccc2)C(=O)C1	1	72*	6	0	-2	-2	10
